Assay results from article PMC9574860, “Chemical Toolkit for PARK7: Potent, Selective, and High-Throughput” (Journal of Medicinal Chemistry, 2022).
Hit rate of the full screen: of about 7,900 compounds, about 400 (5.1%) showed an effect of 50% or more. The sample holds strong results, similar compounds and a random draw of the others, so the mix is not that of the screen.

target: Parkinson's disease protein 7 (PARK7/DJ1) (human, UniProt Q99497); assay: primary screen, percent inhibition; read as competition with a fluorescent probe by fluorescence polarization; higher = more effect of the substance; conditions: 100 µM
Method: The screen was conducted using the conditions as described above in 1536-well plates (Corning 3724) with a reaction volume of 8 μL per well. The compound library containing 7887 covalent fragments was purchased at Enamine Ltd. and received as 100 mM DMSO stocks in 384 well LDV Echo plates (Labcyte LP-0200). Stock solutions of 0.26 μM PARK7 and 80 nM JYQ-107 were prepared. Using a Labcyte Echo550 acoustic dispenser, 8 nL of the DMSO stock solution of the library compounds was transferred from the source plates into the empty 1536-well screening plates to obtain a 100 μM final compound concentration. Next, PARK7 (6 μL, final concentration 0.2 μM) was dispensed using a Biotek MultiflowFX liquid dispenser and incubated for 2 h, followed by dispensing the probe JYQ-107 (2 μL, final concentration 20 nM). After 2 h incubation, the FP signal was recorded on a BMG Labtech PHERAstar plate reader (λex/em 480/520 nm). The relative loss of FP signal compared with reference controls was used to calculate the remaining enzyme activity.

Chain of Parkinson's disease protein 7 (PARK7/DJ1) (Q99497 whole entry, looked up, the tested form may be a part): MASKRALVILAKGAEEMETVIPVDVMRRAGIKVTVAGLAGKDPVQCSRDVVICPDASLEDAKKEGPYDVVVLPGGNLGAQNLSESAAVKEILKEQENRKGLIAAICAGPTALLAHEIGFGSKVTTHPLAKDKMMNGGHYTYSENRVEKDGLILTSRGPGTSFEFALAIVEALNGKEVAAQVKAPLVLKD

Row | Structure (SMILES) | Inhibition % [%]
1 | O=C(CCl)Nc1nc2ccc([N+](=O)[O-])cc2s1 | 6.68
2 | Cc1cc(C(=O)CCl)c(C)n1-c1nccs1 | 4.37
3 | C=CC(=O)N(Cc1cncs1)C1CCN(C(C)=O)CC1 | 5.13
4 | Cc1ccc(C=CS(=O)(=O)Nc2cnn(CCO)c2)cc1 | 14.7
5 | C=CC(=O)N1CC(C)(C)O[C@@]2(C[C@@H]3CC[C@H]2C3)C1 | 10.3
6 | Cc1ccc(C=C(C#N)S(C)(=O)=O)s1 | 6.48
7 | O=C(CCl)NC(=O)Nc1ccc2c(c1)OCO2 | 1.46
8 | N#Cc1ncn(Cc2ccc(F)cc2Cl)n1 | 0.898
9 | C=CC(=O)N1CCN(Cc2ccon2)CC1 | 4.28
10 | C=CC(=O)NC1CCCCNC1=O (stereo not drawn) | 3.54
11 | NC(=O)c1coc(C(=O)CCl)c1 | 96.3
12 | CCC(C)c1ccc(-c2csc(NC(=O)CCl)n2)cc1 (stereo not drawn) | 8.03
13 | O=c1oc2cc(OCC3CO3)ccc2c2c1CCC2 (stereo not drawn) | 10.6
14 | O=C(CCl)Nc1ccccc1SC(F)F | 9.47
15 | Cc1cc(NC(=O)CCl)ccc1Br | 32.6
16 | O=C(CCl)c1ccc(O)c(O)c1 | 75.1
17 | COc1ccc(C(C)(C)C)cc1NC(=O)CCl | 10.8
18 | Nc1cc(N)nc(S)n1 | 6.46
19 | O=C(NCC12CCCN1CCC2)c1cccc(S(=O)(=O)F)c1 | 86.4
20 | Cc1cc(C)nc(S)c1 | 6.52
21 | CCN(CC)CCn1c(S)nc2ccccc2c1=O | 4.52
22 | Cc1nc(C#N)c(N)nc1Cl | 10.2

Row | Structure (SMILES) | Inhibition % [%]
23 | C=CC(=O)N1CCC(C)(N2CCOCC2)CC1 | 10
24 | C=CCNC(=O)C(C#N)=Cc1cc(F)ccc1F | 6.92
25 | C=CC(=O)Nc1ccc(OCC)c(CO)c1 | 4.38
26 | C=CC(=O)Nc1c(C)nn(CC)c1C | 2.74
27 | O=C(CC1SC(=O)NC1=O)Nc1ccc(Cl)cc1 (stereo not drawn) | 95.7
28 | N#Cc1ccc2[nH]ccc2n1 | 18.7
29 | O=S(=O)(F)c1coc2ccccc12 | 10.5
30 | O=C(Oc1ccccc1)N1CC(O)C1 | 29
31 | Cc1oncc1C(=O)CCl | 40.2
32 | Cn1cc(S(=O)(=O)Oc2cccc(F)c2)c(=O)n(C)c1=O | 5.3
33 | CC(=O)Nc1ccc(Sc2nccnc2C#N)cc1 | 18.2
34 | CC1(C)OB(c2ccc3c(c2)NC(=O)C3)OC1(C)C | 27.3
35 | CN1C(=O)CCc2cc(C(=O)CCl)ccc21 | 19.5
36 | C=CC(=O)N1CCC(CS(C)(=O)=O)C1 (stereo not drawn) | 4.28
37 | O=C(CCl)Nc1cc(F)cc(F)c1 | 14.6
38 | O=C(CCl)Nc1nc(-c2ccco2)cs1 | 21.8
39 | CC1(C)OB(c2c(Cl)cccc2Cl)OC1(C)C | 1.49
40 | CCS(=O)(=O)N1CCc2cc(C(=O)CCl)ccc21 | 11.9
41 | Cc1ccc2cccc(OC(=O)N(C)C)c2n1 | 5.34
42 | C=CC(=O)NC1CC(NC(=O)C2CCC2)C1 (stereo not drawn) | 7.98
43 | C=CC(=O)N(Cc1cccc(C)n1)Cc1cccc(C)n1.O=C(O)C(F)(F)F | 8
44 | O=C(CCl)N1CCN(C(=O)C2CC2)CC1 | 56.1

Row | Structure (SMILES) | Inhibition % [%]
45 | CS(=O)(=O)c1ccccc1NC(=O)CCl | 11.4
46 | c1ccc(N2CCN(CC3OCCO3)CC2)cc1 | 5.86
47 | FC(F)(F)c1cccc(C2CO2)c1 (stereo not drawn) | 2.09
48 | CN(CC12CC3CC(CC(C3)C1)C2)C(=O)CCl | 9.71
49 | Cc1cccc(N2CCN(C(=O)n3ccnc3)CC2)c1C | 6.87
50 | Cl.O=S(=O)(F)CC1CCCNC1 (stereo not drawn) | 7.49
51 | Cl.Cl.O=C(O)C1CCN(C(=O)C=Cc2nc3ccccc3s2)C1 (stereo not drawn) | 9.53
52 | O=C(CCl)NC(=O)c1ccco1 | 22.8
53 | CN(C#N)Cc1ccccc1 | 62.8
54 | CC1(C)[C@@H](Nc2cnc(C#N)cn2)[C@@H]1c1ccccc1 (racemic) | 10.2
55 | CC1(C)OB(c2cccc3c2CCC3)OC1(C)C | 3.3
56 | Cn1cccc1C(=O)CCl | 8.03
57 | Cc1cc2[nH]ncc2cc1S(=O)(=O)F | 97.4
58 | CCCC(C#N)NS(=O)(=O)c1ccc(S(=O)(=O)F)cc1 (stereo not drawn) | 33.3
59 | O=C(c1cccs1)N1CCCC(S(=O)(=O)F)C1 (stereo not drawn) | 73.5
60 | C=CCNC(=O)C(C#N)=Cc1cccc(O)c1 | 4.34
61 | Cl.O=S(=O)(F)CCNc1ccc(F)cc1 | 36.8
62 | O=C(O)c1nccnc1S | 83.1
63 | O=C(CCl)NCCc1ccc(Cl)cc1 | 41.2
64 | CC(C)(C)n1nccc1B1OC(C)(C)C(C)(C)O1 | 6.06
65 | O=C(CCl)Nc1ccccc1-c1ccccc1 | 8.41
66 | O=C(O)CCNS(=O)(=O)C=Cc1ccccc1 | 6.07

Row | Structure (SMILES) | Inhibition % [%]
67 | OB(O)c1ccc(-c2ccccc2)cc1F | 24.2
68 | Sc1ccc(Cl)nn1 | 53.5
69 | Cn1c(SC2CCOC2=O)nc2ccccc21 (stereo not drawn) | 12
70 | O=C(CS)Nc1ccc(F)cc1 | 5.25
71 | O=C(O)CC1OB(O)c2ccccc21 (stereo not drawn) | 0.686
72 | CC(C)Cn1c(N)c(C(=O)CCl)c(=O)n(C)c1=O | 6.06
73 | COC(=O)c1ccc(NC(=O)CCl)cc1 | 60.9
74 | Cc1nc(C(C)C)oc1Cn1ccnc1C#N | 8.62
75 | CCn1cc(C2NC(=O)C23CCOCC3)cn1 (stereo not drawn) | 2.01
76 | CN(C)S(=O)(=O)c1ccc(S)nc1 | 31.2
77 | CC1(C)OB(c2ccnc3c(O)cccc23)OC1(C)C | 22.4
78 | CN(CC(=O)Nc1cccc(Cl)c1)C(=O)CCl | 93.8
79 | Cc1ccc(C=CS(=O)(=O)Nc2ccnn2C(C)C)cc1 | 13
80 | COc1ccc(C2=CCN(C(=O)CCl)CC2)cc1 | 78.7
81 | C=CC(=O)N1CCC(S(=O)(=O)NC(C)C)C1 (stereo not drawn) | 7.14
82 | Cc1cc(C(=O)CCl)c(C)n1C1CC1 | 65
83 | C=CC(=O)NC(c1ccco1)C(C)(C)C (stereo not drawn) | 7.05
84 | O=S(=O)(F)c1cccc(CO)c1 | 96.8
85 | C=CC(=O)Nc1c(C)nn(C)c1N1CCC1 | 87.1
86 | O=C(CCl)NCC(=O)c1cccs1 | 15.1
87 | C=CC(=O)NC1CC(OC)C12CCC2 (stereo not drawn) | 3.73
88 | O=C(O)c1ccc2c(=O)[nH]c(S)nc2c1 | 11.3

Row | Structure (SMILES) | Inhibition % [%]
89 | CN(CC1CC1)C(=O)CCl | 50.3
90 | O=C(CCl)NC(=O)c1cccc([N+](=O)[O-])c1 | 31.5
91 | Cc1cc(C(=O)CCl)c(C)[nH]1 | 98.2
92 | O=S(=O)(F)c1ccc(S(=O)(=O)NC2CCCC2O)cc1 (stereo not drawn) | 16.5
93 | CN(C(=O)CCl)C(c1ccccc1)c1ccccc1 | 6.29
94 | O=C(CCCl)Nc1ccc2c(c1)CCC2 | 4.93
95 | Cn1cc(NS(=O)(=O)C=Cc2ccccc2Cl)cn1 | 28.6
96 | C=CC(=O)NCc1cccnc1N1CCOCC1 | 4.99
97 | Cc1ccc(N)cc1S(=O)(=O)F | 95.9
98 | N#Cc1ccnc(C(=O)O)c1 | 1.71
99 | C=CC(=O)N1CC(C)OC(C(F)(F)F)C1 (stereo not drawn) | 14.7
100 | Cl.O=S(=O)(F)CC1CNCCO1 (stereo not drawn) | 11
101 | CCc1nccn1S(=O)(=O)c1ccc(Cl)c(C)c1 | 1.29
102 | N#Cc1ncccc1N1CCc2ccccc2C1 | 26.9
103 | O=C(CCl)Nc1ccc(F)c(F)c1 | 25.9
104 | CSC1(C(=O)Nc2cccc(S(=O)(=O)F)c2)CC1 | 101
105 | C=CC(=O)N1CCN(CCc2ccc(F)cc2)CC1 | 8.07
106 | CC1(C)C(=O)NC1C1CCN(CC(C)(O)C(F)(F)F)CC1 (stereo not drawn) | 6.49
107 | N#Cc1ccc(N2CCOC(c3cccs3)C2)cn1 (stereo not drawn) | 4.98
108 | CC1(C)OB(c2ccc(N)cc2)OC1(C)C | 5.89
109 | O=C(CCl)NN(c1ccccc1)c1ccccc1 | 10.3
110 | CC(=O)Nc1ccc(NC2SC(=O)NC2=O)cc1 (stereo not drawn) | 66.6

Row | Structure (SMILES) | Inhibition % [%]
111 | Cc1ccc(CN(C)C(=O)CCl)c(C)c1 | 65.7
112 | O=C(CCCl)N1CCc2sccc2C1 | 33.2
113 | Nc1ccc(S(=O)(=O)F)c(F)c1 | 12.3
114 | O=C1CCc2cc(OCCCl)ccc2N1 | 6.21
115 | CN(CCN1C(=O)CCC1=O)Cc1nc2c(s1)CCCC2 | 9.47
116 | CS(=O)(=O)N1CCCc2cc(C(=O)CCl)ccc21 | 76.4
117 | CC1CN(C(=O)CN2CCSC2=O)C(C)CO1 (stereo not drawn) | 4.59
118 | ClCCCn1cccn1 | 5.21
119 | Cc1cc(C=C(C#N)C(N)=O)c(C)n1Cc1ccco1 | 7.44
120 | COc1ccc(S(=O)(=O)F)cc1C(=O)O | 20.2
121 | O=C(CCl)c1ccc(O)cc1O | 81.9
122 | C=CC(=O)Nc1cc(NC(=O)C2CCC2)ccc1F | 19.5
123 | O=C(NCCCS(=O)(=O)F)c1cccs1 | 98.9
124 | C=CC(=O)NCCc1nc2c(C)cccc2o1 | 9.51
125 | C=CC(=O)N1CCC12CCOC2 (stereo not drawn) | 7.06
126 | C=C(Cl)CSc1nc2ccsc2c(=O)n1C | 13.1
127 | O=C1CCC(CN2CCc3[nH]c4ccc(F)cc4c3C2)O1 (stereo not drawn) | 21.1
128 | CC(C#N)NS(=O)(=O)c1cccc(S(=O)(=O)F)c1 (stereo not drawn) | 102
129 | CCn1ncc(C(=O)CCl)n1 | 87.8
130 | C=CC(=O)N(CC)C1CCOC(C)(C)C1 (stereo not drawn) | 8.38
131 | Nc1ncnc2c1ncn2CCCCl | 2.3
132 | Cc1cccc(NC(=O)NC2C(=O)OCC2(C)C)n1 (stereo not drawn) | 7.98
